Experimental data as given in the OligoGym collection.

Each sequence was assayed against GDF3 (assay: pooled miR-30 sensor sort-seq; sequence = guide strand). Details: shRNA.
Further: reference of the scale not given here.

Question: Which sensor-assay potency score (higher = more potent) does the source give for TAGAATGACATTGTCATTATTG here?
Answer: -1.56

Question: TTTATTAAAAGATTTACCCTAA was tested. Which sensor-assay potency score (higher = more potent) did it give?
Answer: 0.196

Question: TTTACGTAGCATAAGTCTCGGG was tested. Which sensor-assay potency score (higher = more potent) did it give?
Answer: -0.227

Question: For TTACGTAGCATAAGTCTCGGGA, which sensor-assay potency score (higher = more potent) is on record?
Answer: 0.238

Question: TGAAGTGAACAGCACCTTGTGG was tested. Which sensor-assay potency score (higher = more potent) did it give?
Answer: -0.321

Question: ATCCTTAGCTACATCCAGCAGG was tested. Which sensor-assay potency score (higher = more potent) did it give?
Answer: -0.935

Question: For ATTGTCATTATTGTCCTGGTAG, which sensor-assay potency score (higher = more potent) is on record?
Answer: 0.032

Question: With TAATGTCGTAGAATGACATTGT as the sequence, how does the sensor-assay potency score (higher = more potent) read?
Answer: 0.288

Question: Which sensor-assay potency score (higher = more potent) does the source give for TAACAGGAAGCTGAAAGCCAAA here?
Answer: -1.72

Question: For TTTACCCTAAGAACACTCCTTC, which sensor-assay potency score (higher = more potent) is on record?
Answer: 0.541

Question: For TTCTTGAAATTGGACTGCCTGG, which sensor-assay potency score (higher = more potent) is on record?
Answer: -1.06

Question: TTCTTTGACCAGTATCTCCAGG was tested. Which sensor-assay potency score (higher = more potent) did it give?
Answer: -0.0651

Each sequence was assayed against GEMIN6 in the same assay as above. Details: shRNA.

Question: How did the sensor-assay potency score (higher = more potent) turn out when TTTGTAAATGTAATCTTGCCAT was run?
Answer: -0.539

Question: TAATCTTGCCATTCTAAGGGGC was tested. Which sensor-assay potency score (higher = more potent) did it give?
Answer: 0.00534

Question: TTAGGCTGTTCTTTCTCTCTTC was tested. Which sensor-assay potency score (higher = more potent) did it give?
Answer: -0.165

Question: For TTCTCTCTTCCAGATCCTCTGG, which sensor-assay potency score (higher = more potent) is on record?
Answer: -0.645

Question: With ATTCCGGTCACAGACATGCTGC as the sequence, how does the sensor-assay potency score (higher = more potent) read?
Answer: -1.04

Question: With TATACTCATTCTTCTCACTGGC as the sequence, how does the sensor-assay potency score (higher = more potent) read?
Answer: 0.16
